Source: PubChem BioAssay (National Center for Advancing Translational Sciences (NCATS))
HCMV inh: inhibitors of human cytomegalovirus; HFF cells, HCMV-luciferase reporter, 72 h; active compounds read low; activity change, negative = inhibition, % at 57.5 µM; 4.5% of 410,000 active; in the data active means activity change below about -60%; inconclusive means no clear call, values can overlap the other calls; inactive means above about -39%; further: on the % scale 0 is the no-effect control and ±100 the full control effect
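Two compound doses tested in HFFs infected with HCMV-luciferase, MOI 1 PFU/cell, 72 h at 37C. Lysate luminescence read with OneGlo; data normalized against buffer-only and 10uM Salinomycin inhibitor controls.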
Shiga inhibitor: Shiga toxin inhibition | Vero cells, Shiga toxin protein synthesis inhibition reporter | inhibition, % at 38.7 µM | 9.2% of 290,000 active; in the data active means inhibition mostly above about 28%, no sharp cut-off; inactive means mostly below about 43%; further: 0% is about no effect
HCV inhibitor: HCV inhibition; Potency, µM (highest dose often 41.8 µM), without a hit: at the highest dose activity change, negative = inhibition, actives largely listed as inhibitors; 3.4% of 340,000 active; AID 651820; Huh7.5.1 HCVcc-Cre infection, luciferase reporter, 44 h; further: potency means the concentration at half of the fitted maximal effect; on the % scale 0 is the no-effect control and ±100 the full control effect
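After 44 h co-culture of compound, cells and HCVcc-Cre (~0.5 moi), substrate is added for 15 min at room temperature and luciferase measured over 15 sec. Cells were seeded at 1,000/well and pre-cultured 4 h.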
Pf growth 48h: P. falciparum growth inhibition at 48 hours (one generation). P. falciparum luciferase growth in erythrocytes, 48 h. Potency, µM (highest dose often 28.7 µM), for inactives: at the highest dose activity change, negative = inhibition, usual class: inhibitors. 5.9% of 310,000 active. AID 504832; further: potency means the concentration at half of the fitted maximal effect; on the % scale 0 is the no-effect control and ±100 the full control effect
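Firefly luciferase activity from engineered P. falciparum reports growth; inhibitors lower the luminescent signal. Cultures contained 2% hematocrit erythrocytes at 0.1% final parasitemia.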
Pf growth 96h: P. falciparum growth inhibition at 96 hour, primary screen for plastid delayed-death inhibitors | P. falciparum luciferase reporter growth, 96 h | Potency, µM (titrated, usually from 28.7 µM), without a hit: at the top dose activity change, negative = inhibition, actives largely listed as inhibitors | 6.9% of 320,000 active | AID 504834; further: potency means the concentration at half of the fitted maximal effect; on the % scale 0 is the no-effect control and ±100 the full control effect
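Two parasite generations (96 h, 37 C, 5% CO2) of compound exposure in infected erythrocytes (0.05% parasitemia, 2% hematocrit). Luciferase-reporter P. falciparum; decreased luminescence indicates inhibited growth, aimed at apicoplast-acting delayed death.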
Cycloheximide cs: counter-screen hit for Shiga toxin inhibitors, cycloheximide | max response, % | cell reporter, cycloheximide protein synthesis inhibition counterscreen | 12% of 300,000 active | AID 2314; in the data active means max response mostly above about 13%, no sharp cut-off; inactive means mostly below about 14%; further: read at 38.3 µM for the half of the compounds with a filed dose; 0% is about no effect
* hit, by the source's call; ? = inconclusive; nt = not tested or not shown; + = active, no number; [ ] = another dose, or the depositor's remark. Sampled rows, rich in hits. Any-hit rate of the full collection: about 21%. Unless noted, the call rests on the fitted dose curve; in most records, active means well fitted inhibition curve with a large enough effect; inconclusive means small, poorly fitted or top-dose-only effect, or another doubt; inactive means no such curve, though single readings can be large or run the other way.

SMILES | HCMV inh | Shiga inhibitor | HCV inhibitor | Pf growth 48h | Pf growth 96h | Cycloheximide cs
Oc1c(C=Nc2cccnc2)sc2ccccc12 | 33 | 95* | 2% | 9% | -7% | 50*
O=[N+]([O-])c1ccc(N/N=C/c2c[nH]c3ccccc23)c(S(=O)(=O)Nc2ccc(Cl)cc2)c1 | -37 | -23 | ? | -16% | nt | -4
COc1ccc(-c2ccc(SCC(=O)N3CC(=O)Nc4ccccc43)nn2)cc1 | ? | 35* | 8% | -11% | -15% | 21*
COc1ccc(N(C)C(=O)c2cn(CC(C)C)c(=O)c3cc(OC)c(OC)cc23)c(OC)c1 | -1 | 2 | -15% | nt | ? | -5
O=C(Nc1cccs1)Nc1ccccc1Cl | 23 | 78* | -20% | nt | ? | 75*
Cc1sc2ncnc(N3CCN(c4ncccn4)CC3)c2c1C | -29 | -22 | -29% | ? | ? | -3
CS(=O)(=O)N(CC(=O)N1CCCCCC1)c1cc(Cl)ccc1Cl | 52 | nt | 3% | -4% | ? | -3
COc1cc([C@@H]2c3cc4c(cc3[C@@H](NC3CCN(Cc5ccccc5)CC3)[C@H]3COC(=O)[C@H]23)OCO4)cc(OC)c1O | nt | 9 | nt | 0.74µM* | 0.17µM* | -4
COc1ccc(CN(C)C(=O)CCCNC(=O)c2ccc(Cl)cc2)cc1 | -16 | -4 | ? | 32% | ? | 8
COc1ccccc1N/N=C1\COC(C)(C)CC1=O | 0 | 137* | -13% | 24% | 27% | 34*
C/C(CS(=O)(=O)c1ccccc1)=N\O | ? | -11 | 21% | -3% | 15% | -5
O=C(/C=C/Nc1ccc(S(=O)(=O)Nc2ncccn2)cc1)c1ccc2ccccc2c1 | -13 | 5 | ? | 3% | 24% | 1
Cc1cc2c(cc1C)NC(CC(=O)NCc1ccccc1)C(=O)N2 (stereo not drawn) | -109* | 61* | ? | ? | 21% | 26*
CCOC(=O)Nc1ccc(NC(=O)c2c(OC)cccc2OC)cc1 | 15 | -11 | 3% | 5% | nt | -4
Cc1nc(N2CCCC2)ncc1C(=O)N1CCN(c2ccccc2F)CC1 | 6 | nt | nt | nt | nt | nt
CC(=O)c1cccc(NC(=O)CSc2nc(=O)n(Cc3ccco3)c3c2CCC3)c1 | -28 | nt | nt | nt | nt | nt
Cc1ccc(C2SCC(=O)N2Cc2ccccc2)cc1 (stereo not drawn) | 16 | -18 | 11% | -3% | 13µM* | -3
COc1cc2c(cc1OC)[C@H]1C(=O)c3ccc4c(c3O[C@H]1CO2)C[C@@H](C(C)(C)O)O4 | -21 | nt | ? | nt | nt | nt
CC(=O)Nc1nc(-c2ccc(Cl)cc2)nc(C)c1C(C)=O | 236 | 18* | 7% | 88% | ? | 21*
O=C(Cc1ccc(Br)cc1)N1CCCCCC1 | 45 | 60* | ? | 74% | 47% | 46*
CSc1nc2nc(-c3ccccc3)cc(C(F)(F)F)n2n1 | -29 | -20 | ? | 4.1µM* | 1% | 13
Cc1ccc(NC(=O)/C=C/c2ccc(Cl)cc2)nc1 | -20 | 50* | ? | 60% | 24% | 22*
COc1ccc(NC(=S)N2CCC(c3ccc(C)cc3)C2)cc1 (stereo not drawn) | 45 | 41 | 1% | 32% | 18% | 14*
CC1=C(C(=O)Nc2ccccc2C(=O)N2CCC(C)CC2)SCCO1 | -3 | -6 | -11% | 13µM* | -24% | -1
CC(C)C[C@H](NC(=O)N1CCn2c1nc1ccccc12)C(=O)NCc1ccc2c(c1)OCO2 | 2 | 38 | -21% | ? | ? | 5
SMILES | HCMV inh | Shiga inhibitor | HCV inhibitor | Pf growth 48h | Pf growth 96h | Cycloheximide cs
O=C(CN1CCCC1)Nc1ccc(OC(F)(F)F)cc1 | 38 | nt | -13% | 15% | 73% | 20*
COc1ccc(/C=C2\SC(=N)N(c3nccs3)C2=O)cc1OC | -94* | -1 | ? | ? | ? | 14*
COc1ccc(C(=O)N2CCN(c3cnn(-c4ccccc4)c(=O)c3Cl)CC2)cc1 | -7 | -11 | -1% | ? | ? | 8
OC(c1cccc(Cl)c1)c1ncc(-c2cccc3ccccc23)[nH]1 (stereo not drawn) | 29 | nt | nt | nt | nt | nt
FC(F)(F)c1cc(-c2ccccc2)nc2cc(-c3ccccc3)nn12 | 12 | nt | nt | nt | nt | nt
O=C1CSC(c2cccc(O)c2)N1Cc1ccccc1 (stereo not drawn) | ? | 3 | ? | -1% | 0% | -2
CCN(C(=O)c1cccs1)c1nnc(-c2ccncc2)s1 | -65* | + | 0% | -104% | 5%[5.75 µM] | 16*
CCc1nc2c(sc3nc4c(cc32)COC(C)(C)C4)c(=O)n1Cc1ccco1 | ? | 26 | ? | ? | nt | 14
Cc1ccc(OC(C)C(=O)Nc2ccccc2C(=O)N2CCN(C)CC2)cc1 (stereo not drawn) | -6 | -19 | 1% | -2% | ? | -3
COc1cc(NC(=O)c2cnc(N)s2)cc(C(=O)Nc2cccc(C(F)(F)F)c2)c1 | -31 | -2 | ? | 2.6µM* | 3.3µM* | -4
Cc1cc(C)c(OCC(=O)Nc2cccc(O)c2)cc1C | 107 | 59* | 13% | 191% | 3% | 28*
CCOc1ccccc1NC(=O)Cn1c(=O)n(-c2ccccc2)c(=O)c2c1c1cc(C)ccc1n2C | 22 | nt | nt | nt | nt | nt
CCc1ccc(-n2c(N3CCN(c4cccc(Cl)c4)CC3)nc3ccccc3c2=O)cc1 | -14 | nt | nt | nt | nt | nt
Cc1ccc(C(=O)N2CCOCC2)cc1S(=O)(=O)N1CCCCC1 | 35 | -2 | nt | -5% | ? | -3
COc1cccc(C(=O)/C=C/Nc2ccc(S(=O)(=O)Nc3nc(C)cc(C)n3)cc2)c1 | 14 | -4 | 0% | -2% | 2.1µM* | 10
O=Nc1c(O)c2ccccc2c2ccccc12 | -98* | nt | ? | nt | nt | nt
CCN1CCN(CC(=O)Nc2ccc(OC(F)(F)F)cc2)CC1 | -20 | -4 | ? | nt | -18% | -4
COc1cc(C(=O)O/N=C(\N)c2ccncc2)cc(OC)c1OC | 43 | 16 | -28% | 9.3µM* | ? | -3
Cc1ccc(Cl)c2c(N=Nc3ccccc3)c(O)[nH]c12 | 99 | 66* | 16% | 148% | -27% | 18*
Cc1ccc(NC(=O)COc2ccc(CCO)cc2-n2nc3ccccc3n2)cc1C | ? | -4 | 13µM* | -24% | ? | -3
CC(C)(C)NC[C@H](O)COc1cccc2c1CCC(=O)N2 | nt | nt | nt | 2%[12.8 µM] | -5%[12.8 µM] | nt
O=C(NCc1ccc2c(c1)OCO2)c1ccccn1 | 18 | -6 | 18% | 62% | 37% | 20*
Nc1ccc2ccccc2c1N=Nc1ccccc1 | 37 | nt | ? | nt | nt | nt
CCS(=O)(=O)c1nc(S(=O)(=O)c2ccc(Cl)cc2)c(N2CCC(O)CC2)s1 | -36 | -4 | -1% | -9% | ? | -1
